In PubChem BioAssay (NCI):
This is part of a sample that, as a whole, favours compounds with a hit. Of some 79,000 tested, about 15% had one in any assay. Unmarked numbers belong to inactive results. Activity calls are given as the source filed them. No stated cut-off is given here; in the data, active means growth inhibition above about 70%; inactive means the rest.

Tests used:
[1] = NCI Yeast Anticancer Drug Screen. Data for the rad50 strain (AID 155);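 further: 0% = growth of vehicle-only cultures of the same strain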; conditions: S. cerevisiae rad50 strain growth inhibition, hits give high values
Procedure, shortened: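 Relative growth inhibition (compound vs vehicle) was measured in yeast with a defined repair-gene alteration.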

[2] = NCI Yeast Anticancer Drug Screen. Data for the mec2-1 strain (AID 157); conditions: S. cerevisiae mec2-1 strain, hits give high values
Procedure, shortened: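 mec2-1 yeast strain, carrying an alteration in DNA damage repair or cell cycle control, was exposed to compounds; growth inhibition was measured relative to vehicle-treated controls.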

[3] = NCI Yeast Anticancer Drug Screen. Data for the sgs1 mgt1 strain (AID 161);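 further: 0% = growth of cultures given vehicle only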; conditions: S. cerevisiae sgs1 mgt1 strain, hits give high values
Procedure, shortened: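 Compounds are added to genetically altered yeast, and growth is compared with cultures given vehicle alone to give percent inhibition.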

[4] = NCI Yeast Anticancer Drug Screen. Data for the cln2 rad14 strain (AID 165);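 further: 0% = growth equal to vehicle treated cultures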; conditions: S. cerevisiae cln2 rad14 strain, hits give high values
Procedure, shortened: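 Yeast carrying cln2 and rad14 alterations (cell cycle control and DNA damage repair) were exposed to compounds. Growth inhibition was measured against vehicle-treated controls.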

[5] = NCI Yeast Anticancer Drug Screen. Data for the bub3 strain (AID 167); conditions: S. cerevisiae bub3 mutant strain, hits give high values
Procedure, shortened: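 Screening used yeast with an engineered genetic alteration affecting cell cycle control. Compound-exposed cultures were compared with vehicle cultures, and reduced growth was taken as inhibition.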

[6] = NCI Yeast Anticancer Drug Screen. Data for the mlh1 rad18 strain (AID 175); conditions: S. cerevisiae mlh1 rad18 strain growth inhibition, hits give high values
Procedure, shortened: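 Growth inhibition of the yeast strain was measured after compound exposure and expressed relative to vehicle-treated controls. The strain carries defined defects in DNA damage repair.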

[7] = at 5.0 µM (retest, dose inferred, filed as 0.5)
[8] = at 50.0 µM (retest, dose inferred, filed as 5.0)

## CCC[As](CCC)SC1CCC2(C)C(=CCC3C4CCC(=O)C4(C)CCC32)C1 (centres undefined)
[1]; [7]
  growth inhibition: 17%
[1]; [8]
  growth inhibition: 98% (active)
[1]; at 50.0 µM
  growth inhibition: 49.5%
[2]; [7]
  growth inhibition: 9%
[2]; [8]
  growth inhibition: 87% (active)
[2]; at 50.0 µM
  growth inhibition: 3.1%
[3]; [7]
  growth inhibition: 19%
[3]; [8]
  growth inhibition: 84% (active)
[3]; at 50.0 µM
  growth inhibition: 82% (active)
[4]; [7]
  growth inhibition: -3%
[4]; [8]
  growth inhibition: 89% (active)
[4]; at 50.0 µM
  growth inhibition: 34.8%
[5]; [7]
  growth inhibition: 0%
[5]; [8]
  growth inhibition: 77% (active)
[5]; at 50.0 µM
  growth inhibition: 17.4%
[6]; [7]
  growth inhibition: 11%
[6]; [8]
  growth inhibition: 97% (active)
[6]; at 50.0 µM
  growth inhibition: 88.5% (active)

## CCC[CH2][Sn]1([CH2]CCC)[O]Cc2nc(C)ccc2[O]1
[1]; [7]
  growth inhibition: 27%
[1]; [8]
  growth inhibition: 92% (active)
[1]; at 50.0 µM
  growth inhibition: 77.5% (active)
[2]; [7]
  growth inhibition: 29%
[2]; [8]
  growth inhibition: 96% (active)
[2]; at 50.0 µM
  growth inhibition: 81.8% (active)
[3]; [7]
  growth inhibition: 40%
[3]; [8]
  growth inhibition: 96% (active)
[3]; at 50.0 µM
  growth inhibition: 80% (active)
[4]; [7]
  growth inhibition: 15%
[4]; [8]
  growth inhibition: 93% (active)
[4]; at 50.0 µM
  growth inhibition: 71.9% (active)
[5]; [7]
  growth inhibition: 33%
[5]; [8]
  growth inhibition: 96% (active)
[5]; at 50.0 µM
  growth inhibition: 83.7% (active)
[6]; [7]
  growth inhibition: 40%
[6]; [8]
  growth inhibition: 96% (active)
[6]; at 50.0 µM
  growth inhibition: 85.5% (active)

## c1ccc([Te][Te]c2ccccc2)cc1
[1]; [7]
  growth inhibition: 62%
[1]; [8]
  growth inhibition: 90% (active)
[1]; at 50.0 µM
  growth inhibition: 17.6%
[2]; [7]
  growth inhibition: 22%
[2]; [8]
  growth inhibition: 68%
[2]; at 50.0 µM
  growth inhibition: 36.2%
[3]; [7]
  growth inhibition: 40%
[3]; [8]
  growth inhibition: 79% (active)
[3]; at 50.0 µM
  growth inhibition: 75% (active)
[4]; [7]
  growth inhibition: 49%
[4]; [8]
  growth inhibition: 63%
[4]; at 50.0 µM
  growth inhibition: 71.2% (active)
[5]; [7]
  growth inhibition: 52%
[5]; [8]
  growth inhibition: 68%
[5]; at 50.0 µM
  growth inhibition: 41.5%
[6]; [7]
  growth inhibition: 56%
[6]; [8]
  growth inhibition: 88% (active)
[6]; at 50.0 µM
  growth inhibition: 86% (active)

## CCCCC(CC)CNP(=S)(NCC(CC)CCCC)NCC(CC)CCCC (centres undefined)
[1]; [7]
  growth inhibition: -3%
[1]; [8]
  growth inhibition: 37%
[1]; at 50.0 µM
  growth inhibition: 58.9%
[2]; [7]
  growth inhibition: -3%
[2]; [8]
  growth inhibition: 30%
[2]; at 50.0 µM
  growth inhibition: 9.55%
[3]; [7]
  growth inhibition: -4%
[3]; [8]
  growth inhibition: 27%
[3]; at 50.0 µM
  growth inhibition: 6.25%
[4]; [7]
  growth inhibition: -2%
[4]; [8]
  growth inhibition: 20%
[4]; at 50.0 µM
  growth inhibition: 35.8%
[5]; [7]
  growth inhibition: -5%
[5]; [8]
  growth inhibition: 37%
[5]; at 50.0 µM
  growth inhibition: 13.4%
[6]; [7]
  growth inhibition: -5%
[6]; [8]
  growth inhibition: 33%
[6]; at 50.0 µM
  growth inhibition: 69.1%

## CC(C)(C)C1=CC(=C/C=C/c2cc(C(C)(C)C)[o+]c(C(C)(C)C)c2)C=C(C(C)(C)C)O1
[1]; [7]
  growth inhibition: 99% (active)
[1]; [8]
  growth inhibition: 93% (active)
[1]; at 50.0 µM
  growth inhibition: 67.3%
[2]; [7]
  growth inhibition: 99% (active)
[2]; [8]
  growth inhibition: 96% (active)
[2]; at 50.0 µM
  growth inhibition: 95.6% (active)
[3]; [7]
  growth inhibition: 99% (active)
[3]; [8]
  growth inhibition: 94% (active)
[3]; at 50.0 µM
  growth inhibition: 52.5%
[4]; [7]
  growth inhibition: 99% (active)
[4]; [8]
  growth inhibition: 94% (active)
[4]; at 50.0 µM
  growth inhibition: 96% (active)
[5]; [7]
  growth inhibition: 99% (active)
[5]; [8]
  growth inhibition: 94% (active)
[5]; at 50.0 µM
  growth inhibition: 94.3% (active)
[6]; [7]
  growth inhibition: 99% (active)
[6]; [8]
  growth inhibition: 95% (active)
[6]; at 50.0 µM
  growth inhibition: 37.5%

## CCOP(=O)(OCC)/C(C#N)=C/c1cccc(C)c1
[1]; [7]
  growth inhibition: 4%
[1]; [8]
  growth inhibition: 53%
[1]; at 50.0 µM
  growth inhibition: 71.4% (active)
[2]; [7]
  growth inhibition: -14%
[2]; [8]
  growth inhibition: 28%
[2]; at 50.0 µM
  growth inhibition: 58.3%
[3]; [7]
  growth inhibition: -18%
[3]; [8]
  growth inhibition: 42%
[3]; at 50.0 µM
  growth inhibition: 65.8%
[4]; [7]
  growth inhibition: -17%
[4]; [8]
  growth inhibition: 9%
[4]; at 50.0 µM
  growth inhibition: 35%
[5]; [7]
  growth inhibition: -8%
[5]; [8]
  growth inhibition: 52%
[5]; at 50.0 µM
  growth inhibition: 52.1%
[6]; [7]
  growth inhibition: -37%
[6]; [8]
  growth inhibition: 56%
[6]; at 50.0 µM
  growth inhibition: 66.3%

## CC1(C)CC(=O)C([Se]C2=C(O)CC(C)(C)CC2=O)=C(O)C1
[1]; [7]
  growth inhibition: 96% (active)
[1]; [8]
  growth inhibition: 99% (active)
[1]; at 50.0 µM
  growth inhibition: 99.6% (active)
[2]; [7]
  growth inhibition: 91% (active)
[2]; [8]
  growth inhibition: 99% (active)
[2]; at 50.0 µM
  growth inhibition: 99.8% (active)
[3]; [7]
  growth inhibition: 86% (active)
[3]; [8]
  growth inhibition: 99% (active)
[3]; at 50.0 µM
  growth inhibition: 99.8% (active)
[4]; [7]
  growth inhibition: 35%
[4]; [8]
  growth inhibition: 99% (active)
[4]; at 50.0 µM
  growth inhibition: 99.4% (active)
[5]; [7]
  growth inhibition: 40%
[5]; [8]
  growth inhibition: 99% (active)
[5]; at 50.0 µM
  growth inhibition: 99.6% (active)
[6]; [7]
  growth inhibition: 94% (active)
[6]; [8]
  growth inhibition: 99% (active)
[6]; at 50.0 µM
  growth inhibition: 99.3% (active)

## [O]=[Sb][c]1ccc(Cl)cc1
[1]; [7]
  growth inhibition: 5%
[1]; [8]
  growth inhibition: 42%
[1]; at 50.0 µM
  growth inhibition: 96.7% (active)
[2]; [7]
  growth inhibition: 3%
[2]; [8]
  growth inhibition: 36%
[2]; at 50.0 µM
  growth inhibition: 85.5% (active)
[3]; [7]
  growth inhibition: 1%
[3]; [8]
  growth inhibition: 56%
[3]; at 50.0 µM
  growth inhibition: 99.1% (active)
[4]; [7]
  growth inhibition: 0%
[4]; [8]
  growth inhibition: 19%
[4]; at 50.0 µM
  growth inhibition: 54.3%
[5]; [7]
  growth inhibition: 4%
[5]; [8]
  growth inhibition: 48%
[5]; at 50.0 µM
  growth inhibition: 87.7% (active)
[6]; [7]
  growth inhibition: 3%
[6]; [8]
  growth inhibition: 35%
[6]; at 50.0 µM
  growth inhibition: 93.3% (active)
